This is an account of results in PubChem BioAssay (NCI).

SMILES strings stand for the structures. Several values for one entry are separate records, joined by “and”; a condition that tells them apart may be missing. Equal entries are not always repeated. This is part of a sample that, as a whole, favours compounds with a hit. Of some 83,000 tested, about 20% had one in any assay.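 Percent growth is the endpoint: 0 to 100 indicates growth inhibition (40 means 60% inhibition), 0 means no net growth, and negative values indicate cell death.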 Values without a mark were called inactive. Activity calls are given as the source filed them. How the source made its calls: active means growth percent below 10; inactive means the rest.

The test system of this assay is MDA-MB-468 breast. Briefly: NCI-60 one-dose screen, 48 h (100 = growth as untreated, 0 = no growth, -100 = all killed). The settings on record: 10 µM unless noted.
With `O=C(Nc1nn2c(-c3cc(C(F)(F)F)cc(C(F)(F)F)c3)nnc2s1)C1CCCC1`, the growth is -17.2% (active).
`Nc1nc2c(c3ncccc13)C(c1ccccc1)Cc1ncccc1-2` (centres undefined): the growth was 55.8%.
To `CCOC(=O)CC1CSC(N/N=C(/C)c2cccc(C(F)(F)F)c2)=N1` (centres undefined) belongs 104%.
`COc1ccc(-c2nc(-c3nc4ccc(F)cc4[nH]3)cc3c2[nH]c2ccccc23)cc1`: the growth is 40%.
Regarding `COc1cc2c(c(OC)c1OC)-c1ccc(OC)c(=O)cc1[C@@H](NC(=O)CCl)CC2`, the growth was -5.69% (active).
To `COc1cc(OC)cc(N2CCN(C(=O)Nc3nc4cc(F)ccc4nc3OC)CC2)c1` belongs -5.78% (active).
As for `Nc1cc(N)c(S(=O)(=O)O)cc1N=Nc1cc([N+](=O)[O-])ccc1O`, the growth was 102%.
With `CN(CCC#N)C(=O)Nc1ccccc1`, the growth was 109%.
To `COC(=O)[C@@H]1CCCN1C(=O)[C@@H]1CCCN1C(=O)[C@@H](Cc1c[nH]c2ccccc12)NC(=S)Nc1cc(C(F)(F)F)cc(C(F)(F)F)c1` belongs 2.25% (active); to `O=c1[nH]c(=O)n(C2CC(O)C(CO)O2)cc1CO` (centres undefined), 101%.
On to `CN(C)C(=O)C1=NC(CO)C(=O)N(c2ccc(Cl)cc2)N1` (centres undefined), for which the growth is 95.2%.
`COc1ccc(-c2cc(-c3cc(OC)c(OC)c(OC)c3)c(C#N)c(=O)n2CCCCCC(=O)NO)cc1`: the growth was 97.4%.
Turning to `Cc1ccccc1C1N=C2Oc3ccccc3C=C2C(=O)N1` (centres undefined), the growth is 21.8%.
`Cc1cc(-c2ccc(NS(=O)(=O)c3ccccc3)c(C)c2)ccc1NS(=O)(=O)c1ccccc1`: the growth was 80.4% and 101%.
